# Inconclusive results are not listed. The source made the active and inactive calls. Calls follow the shape of the dose curve; as a rule, active = well fitted curve in the direction sought with a large enough effect; inconclusive = small, poorly fitted or top-dose-only effect, or another doubt; inactive = no such curve, though single readings can be large; an effect the other way counts as inactive or inconclusive.
# Tests used:
# [1] = target: N-terminal Xaa-Pro-Lys N-methyltransferase 1 (Homo sapiens) (UniProt Q9BV86); assay: qHTS Assay for Inhibitors of N-terminal methyltransferase 1 (NTMT1): LOPAC validation of the NTMT1 SAHH-coupled ThioGlo3 Assay (AID 1347143);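 also: SAH from peptide methylation measured as thiol fluorescence via SAHH coupling and ThioGlo3; nearly all actives have a fitted effect of over 70% in size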; also: potency is read from the fitted curve at half-maximal effect
# In short: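 In this qHTS pilot against the LOPAC set, 125nM NTMT1 met compounds tested at multiple concentrations, and fluorescence was normalized to background.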
# [2] = qHTS of pediatric cancer cell lines to identify multiple opportunities for drug repurposing: Confirmatory screen for Rh41 cells (AID 1347123);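 also: potency is read from the fitted curve at half-maximal effect; 48 h compound exposure; nearly all actives have a fitted effect of over 60% in size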
# In short: (§1)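 Cells (500-1,000/well) in growth media were settled 5 h at 37 degrees C, then given compounds for 48 h. Viability was read as CellTiter-Glo luminescence. Primary runs used MIPE at 11 points (0.78 nM-46 µM) and NPC at 8 points (0.59 nM-46 µM); follow-ups used 11 points.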
# [3] = qHTS of pediatric cancer cell lines to identify multiple opportunities for drug repurposing: Confirmatory screen for RD cells (AID 1347124);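 also: cells exposed to compound for 48 h before viability readout; nearly all actives have a fitted effect of over 65% in size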; also: potency is read from the fitted curve at half-maximal effect
# In short: as §1
# [4] = qHTS of pediatric cancer cell lines to identify multiple opportunities for drug repurposing: Confirmatory screen for Rh30 cells (AID 1347126); also: potency is read from the fitted curve at half-maximal effect; nearly all actives have a fitted effect of over 55% in size
# In short: as §1
# [5] = qHTS of pediatric cancer cell lines to identify multiple opportunities for drug repurposing: Confirmatory screen for OHS-50 cells (AID 1347128);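 also: compound exposure lasted 48 h at 37 degrees C; nearly all actives have a fitted effect of over 55% in size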; also: potency is read from the fitted curve at half-maximal effect
# In short: as §1
# [6] = qHTS of pediatric cancer cell lines to identify multiple opportunities for drug repurposing: Confirmatory screen for SK-N-SH cells (AID 1347129);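 also: potency is read from the fitted curve at half-maximal effect; cells exposed to compound for 48 h before viability read; nearly all actives have a fitted effect of over 60% in size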
# In short: as §1
# [7] = test system: Zika virus NS2B-NS3 protease; assay: Primary screen GU AMC qHTS for Zika virus inhibitors (AID 1347154); also: nearly all actives have a fitted effect of over 70% in size; also: potency is read from the fitted curve at half-maximal effect
# In short: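 Unlinked Zika NS2B hydrophilic domain/NS3 protease domain noncovalent complex (25 nM final) in 10 mM Tris-HCl pH 8.0, 0.01% Tween 20, with AMC peptide substrate. Fluorescence (ex 340, em 450 nm) change over 15 min, room temperature; percent inhibition fitted to 4-parameter Hill equation.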
# [8] = qHTS of pediatric cancer cell lines to identify multiple opportunities for drug repurposing: Confirmatory screen for Saos-2 cells (AID 1347127); conditions: Saos-2 osteosarcoma cell viability; also: potency is read from the fitted curve at half-maximal effect; nearly all actives have a fitted effect of over 60% in size
# In short: as §1
# [9] = qHTS of pediatric cancer cell lines to identify multiple opportunities for drug repurposing: Confirmatory screen for Rh18 cells (AID 1347125); also: nearly all actives have a fitted effect of over 55% in size; also: potency is read from the fitted curve at half-maximal effect
# In short: as §1
# Furin (Homo sapiens) = Furin (Homo sapiens) (UniProt P09958); assay: Furin counterscreen qHTS for Zika virus inhibitors (AID 1347149);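 also: purified recombinant full-length human furin enzyme at 5 nM; fluorescence gain from furin cutting a BOC-RVRR-AMC peptide substrate over 15 min; top concentration of the series differs between compounds; nearly all actives have a fitted effect of over 70% in size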
# In short: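 Counterscreen measures cleavage of 2 microM BOC-RVRR-AMC, below its ~15 microM Km, by 5 nM full-length human furin at pH 7.0 after a 15-min compound preincubation. Inhibition derives from the 15-min fluorescence increase at 37C.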
# [10] = test system: Zika virus NS2B-NS3 protease (unlinked); assay: Optimization of GU AMC qHTS for Zika virus inhibitors: Unlinked NS2B-NS3 protease assay (AID 1347151); also: nearly all actives have a fitted effect of over 80% in size; also: potency is read from the fitted curve at half-maximal effect
# In short: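 Fluorescence gain (340/450 nm) over 15 min at room temperature, ~20% conversion, gave percent inhibition fitted to a 4-parameter Hill equation; enzyme was unlinked NS2B-NS3 (25 nM final), pH 8.0 Tris buffer.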
# [11] = test system: Zika virus NS2B-NS3 protease (unlinked complex); assay: Confirmatory screen GU AMC qHTS for Zika virus inhibitors (AID 1347153); also: nearly all actives have a fitted effect of over 70% in size
# In short: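 Unlinked enzyme 25 nM, Tris pH 8.0/0.01% Tween 20; cpd 15 min RT, dark; + AMC substrate 10 µM (Km 18.3 µM); 340/450 nm read at t0 and 15 min; % inhibition → 4-param fit.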
# [12] = Confirmatory screen NINDS Rhodamine qHTS for Zika virus inhibitors (AID 1347161); also: potency is read from the fitted curve at half-maximal effect; nearly all actives have a fitted effect of over 60% in size
# In short: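 Percent inhibition, normalized to uninhibited and enzyme-free controls, is fitted to a 4-parameter Hill equation. Fluorescence change comes from a 15-min cleavage of 1.5 microM bis-peptide Rhodamine110 substrate by 25 nM linked NS2B-NS3 at room temperature.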
# [13] = test system: Zika virus NS2B-NS3 protease (linked); assay: 384 well plate NINDS AMC confirmatory qHTS for Zika virus inhibitors (AID 1347163); conditions: Recombinant NS2B-NS3 protease, Ac-VKTGKR-AMC fluorescence; also: potency is read from the fitted curve at half-maximal effect; nearly all actives have a fitted effect of over 50% in size
# In short: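 Enzyme (5, 30 or 60 nM final) first met test compounds for ~15 min. The AMC-tagged peptide Ac-VKTGKR-AMC followed at 30 microM. Fluorescence was then recorded at 25 min and scaled against no-enzyme and no-inhibitor wells.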
# [14] = test system: Zika virus NS2B-NS3 protease (linked construct); assay: Confirmatory screen NINDS AMC qHTS for Zika virus inhibitors (AID 1347152)
# In short: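 IC50s from 4-parameter Hill fits of percent inhibition, based on AMC fluorescence gain (340/450 nm) over 15 min with 10 microM Bz-Nle-KRR-AMC. Enzyme: 1 nM linked NS2B-NS3 in Tris-HCl pH 8.0; 15-min compound preincubation.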
# [15] = qHTS of pediatric cancer cell lines to identify multiple opportunities for drug repurposing: Confirmatory screen for U-2 OS cells (AID 1347122); also: potency is read from the fitted curve at half-maximal effect; nearly all actives have a fitted effect of over 65% in size
# In short: as §1
# Sequence of Furin (Homo sapiens) (P09958 whole entry, looked up): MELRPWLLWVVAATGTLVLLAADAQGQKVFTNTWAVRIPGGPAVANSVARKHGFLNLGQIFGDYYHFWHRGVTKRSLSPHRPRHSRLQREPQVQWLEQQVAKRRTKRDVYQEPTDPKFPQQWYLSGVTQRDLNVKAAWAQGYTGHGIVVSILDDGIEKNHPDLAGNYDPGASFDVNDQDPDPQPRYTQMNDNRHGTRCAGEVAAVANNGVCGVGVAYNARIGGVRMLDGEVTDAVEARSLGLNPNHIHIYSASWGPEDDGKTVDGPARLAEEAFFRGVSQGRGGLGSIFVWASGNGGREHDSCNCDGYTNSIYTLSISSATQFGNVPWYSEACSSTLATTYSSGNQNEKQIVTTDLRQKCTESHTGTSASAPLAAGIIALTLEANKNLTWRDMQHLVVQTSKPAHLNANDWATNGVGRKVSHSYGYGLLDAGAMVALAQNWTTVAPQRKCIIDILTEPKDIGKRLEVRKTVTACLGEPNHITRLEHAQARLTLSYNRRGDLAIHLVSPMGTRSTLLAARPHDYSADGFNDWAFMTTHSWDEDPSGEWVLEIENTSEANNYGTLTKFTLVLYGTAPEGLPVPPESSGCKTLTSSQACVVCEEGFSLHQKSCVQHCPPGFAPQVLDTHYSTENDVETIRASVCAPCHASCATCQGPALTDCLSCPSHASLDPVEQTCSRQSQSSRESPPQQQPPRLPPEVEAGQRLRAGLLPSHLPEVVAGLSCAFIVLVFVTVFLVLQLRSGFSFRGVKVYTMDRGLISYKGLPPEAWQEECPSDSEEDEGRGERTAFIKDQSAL
# Sequence of N-terminal Xaa-Pro-Lys N-methyltransferase 1 (Homo sapiens) (Q9BV86 whole entry, looked up): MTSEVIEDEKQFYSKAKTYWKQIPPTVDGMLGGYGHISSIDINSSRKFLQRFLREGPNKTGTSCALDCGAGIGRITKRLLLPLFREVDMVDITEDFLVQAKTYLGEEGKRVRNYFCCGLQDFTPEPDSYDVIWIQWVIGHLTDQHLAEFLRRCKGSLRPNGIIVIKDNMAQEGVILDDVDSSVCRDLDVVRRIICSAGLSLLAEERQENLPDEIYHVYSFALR
structure (smiles),measurement,setting,value
COc1ccc(NC(=O)/C=C/c2ccc(Cl)cc2)cc1,Potency,[1],inactive
CNC(=O)[C@H]1O[C@@H](n2cnc3c(NCc4ccc(N)cc4)ncnc32)[C@H](O)C1O (stereo not given in full),Potency,[1],inactive
CNC(=O)[C@H]1O[C@@H](n2cnc3c(NCc4cccc(I)c4)ncnc32)[C@H](O)C1O (stereo not given in full),Potency,[1],inactive
N=C1N=C(N)c2cc3ccccc3cc21,Potency,[2],30.2 µM (active)
same,Potency,[3],inactive
same,Potency,[4],47.9 µM (active)
same,Potency,[5],42.7 µM (active)
same,Potency,[6],38.2 µM (active)
same,Potency,[7],23.3 µM (active)
COc1cccc2c1C(=O)c1c(O)c3c(c(O)c1C2=O)C[C@@](O)(C(=O)CO)C[C@@H]3O[C@H]1C[C@H](N)[C@H](O[C@@H]2CCCCO2)[C@H](C)O1,Potency,[2],2.93 µM (active)
same,Potency,[4],5.85 µM (active)
same,Potency,[6],2.35 µM (active)
OCC1O[C@H]([S-])C(O)[C@@H](O)[C@@H]1O.[Au+] (stereo not given in full),Potency,[1],inactive
OC[C@H]1O[C@@H](n2cnc3c(NC4CCCC4)ncnc32)[C@H](O)C1O (stereo not given in full),Potency,[1],inactive
C[C@H](Cc1ccccc1)Nc1ncnc2c1ncn2[C@@H]1O[C@H](CO)C(O)[C@H]1O (stereo not given in full),Potency,[1],inactive
CCCCC#Cc1nc(NC)c2ncn([C@@H]3O[C@H](CO)[C@@H](O)C3O)c2n1 (stereo not given in full),Potency,[1],39.8 µM (active)
NCC1OC(OC2C(O)[C@@H](OC3C(O)C(N)CC(N)C3OC3OC(CO)C(O)C(O)C3N)O[C@@H]2CO)C(N)C(O)C1O (stereo not given in full),Potency,[1],inactive
C[N+](C)(C)CCOP(=O)(O)OP(=O)([O-])OC[C@H]1O[C@@H](n2ccc(N)nc2=O)[C@H](O)C1O (stereo not given in full),Potency,[1],inactive
[O-][n+]1ccccc1SSc1cccc[n+]1[O-],Potency,[3],inactive
same,Potency,[8],1.82 µM (active)
same,Potency,[6],3.23 µM (active)
same,Potency,[7],inactive
C=C/C(C)=C/[C@@]1(C)SC(=O)C(C)=C1O,Potency,[1],inactive
CNc1ncnc2c1ncn2[C@@H]1O[C@H](CO)C(O)[C@H]1O (stereo not given in full),Potency,[1],inactive
CN(C)c1ccc(C(=C2C=CC(=[N+](C)C)C=C2)c2ccccc2)cc1,Potency,[2],0.414 µM (active)
same,Potency,[3],1.31 µM (active)
same,Potency,[9],1.04 µM (active)
same,Potency,[4],0.104 µM (active)
same,Potency,[8],0.522 µM (active)
same,Potency,[5],2.61 µM (active)
same,Potency,[6],1.32 µM (active)
same,Potency,[7],inactive
Nc1ncnc2c1ncn2[C@@H]1O[C@H](CO)C(O)[C@H]1O (stereo not given in full),Potency,[1],2.24 µM (active)
Nc1nc(SCc2ccc([N+](=O)[O-])cc2)c2ncn([C@@H]3O[C@H](CO)C(O)[C@H]3O)c2n1 (stereo not given in full),Potency,[1],inactive
CC(C)(C)NCC(O)COc1nsnc1N1CCOCC1 (stereo not given),Potency,[1],inactive
C=C[C@H]1CN2CC[C@@H]1C[C@H]2[C@H](O)c1ccnc2ccc(OC)cc12,Potency,[1],56.2 µM (active)
O=C(c1cc(O)c(O)c([N+](=O)[O-])c1)c1ccccc1F,Potency,[1],56.2 µM (active)
same,Potency,Furin (Homo sapiens),inactive
same,Potency,[10],2.99 µM (active)
same,outcome,[11],inactive
same,Potency,[12],17.5 µM (active)
same,Potency,[13],112 µM (active)
O=C(NOCC1CC1)c1cc(Br)c(F)c(F)c1Nc1ccc(I)cc1Cl,Potency,[1],inactive
same,Potency,Furin (Homo sapiens),inactive
same,Potency,[14],inactive
same,outcome,[11],inactive
same,Potency,[12],3.92 µM (active)
same,Potency,[13],44.7 µM (active)
CCCSc1ccc2nc(NC(=O)OC)[nH]c2c1,Potency,[15],1 µM (active)
same,Potency,[2],1.12 µM (active)
same,Potency,[3],2.51 µM (active)
same,Potency,[8],1.58 µM (active)
same,Potency,[5],2.51 µM (active)
same,Potency,[6],6.31 µM (active)
same,Potency,[7],inactive
N=c1ccn2c(n1)O[C@H]1C(O)[C@@H](CO)O[C@H]12 (stereo not given in full),Potency,[1],inactive
Oc1cc2c(cc1O)CN(C(=S)NCCc1ccc(Cl)cc1)CCC2,Potency,[1],20 µM (active)
same,Potency,Furin (Homo sapiens),inactive
same,Potency,[10],23.8 µM (active)
same,Potency,[14],inactive
same,outcome,[11],inactive
same,Potency,[7],inactive
Nc1nc(Nc2ccccc2)nc2c1ncn2[C@@H]1O[C@H](CO)C(O)[C@H]1O (stereo not given in full),Potency,[1],39.8 µM (active)
NC(=O)C(=O)O,Potency,[1],inactive
same,Potency,Furin (Homo sapiens),inactive
same,Potency,[10],inactive
COC(=O)c1nc(Cl)c(Cl)nc1N,Potency,[15],2.61 µM (active)
same,Potency,[2],1.31 µM (active)
same,Potency,[3],2.61 µM (active)
same,Potency,[9],20.8 µM (active)
same,Potency,[4],16.5 µM (active)
same,Potency,[8],2.61 µM (active)
same,Potency,[5],18.5 µM (active)
same,Potency,[6],4.69 µM (active)
same,Potency,[7],10 µM (active)
Oc1c(Br)cc(Br)c2cccnc12,Potency,[15],14.7 µM (active)
same,Potency,[9],inactive
same,Potency,[5],inactive
same,Potency,[7],inactive
CC[C@@H](C)[C@H]1O[C@]2(CC[C@@H]1C)C[C@@H]1C[C@@H](C/C=C(\C)[C@@H](O[C@H]3C[C@H](OC)[C@@H](O[C@H]4C[C@H](OC)[C@@H](O)[C@H](C)O4)[C@H](C)O3)[C@@H](C)/C=C/C=C3\CO[C@@H]4[C@H](O)C(C)=C[C@@H](C(=O)O1)[C@]34O)O2,Potency,[1],inactive

# Source: PubChem BioAssay (NCATS)
